# Of roughly 7,900 targets only a part is listed; those with a hit were picked by preference. About 0.6% of all pairs of compound and target were hits.
# Columns and labels:
# Assay in all cases: log2 fold change, soluble protein after heating vs DMSO (PISA); higher = thermal stabilisation; K562 cells, 10 uM, 30 min; active = over 0.2 and 3.5 SD of the protein, either way, in both replicates (recomputed)
# [1] = compound: COC1=CC=C(C=C1)CN2C=CC3=C2C=C(C=C3)C(=O)NO
# Summary of the method: (§1)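 K562 cells at 2×10^6 cells/mL were treated with 10 μM compound for 30 min. Aliquots were heated for 3 min across 48°C-58°C, pooled, and extracted in PBS with 0.5% NP-40 at 4°C; soluble protein was the supernatant after 21,000xg for 90 min. Soluble protein was quantified by TMTpro 16plex LC-MS/MS with channel sums equalised, and reported as log2 fold change in thermal stability against DMSO controls, with values from duplicates.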
# [2] = compound: CON(C)C(=O)N1N=C(c2cc(F)ccc2F)S[C@@]1(CCCN)c1ccccc1 [filanesib]
# Summary of the method: as §1
# [3] = compound: CO[C@H]1C[C@@H]2CC[C@@H](C)[C@@](O)(O2)C(=O)C(=O)N2CCCC[C@H]2C(=O)O[C@H]([C@H](C)C[C@@H]2CC[C@H](n3cnnn3)[C@H](OC)C2)CC(=O)[C@H](C)/C=C(\C)[C@@H](O)[C@@H](OC)C(=O)[C@H](C)C[C@H](C)/C=C/C=C/C=C/1C [zotarolimus]
# Summary of the method: as §1
# [4] = compound: COc1cc(C(=O)O)ccc1NC(=O)[C@@H]1N[C@@H](CC(C)(C)C)[C@](C#N)(c2ccc(Cl)cc2F)[C@H]1c1cccc(Cl)c1F [idasanutlin]
# Summary of the method: as §1
# [5] = compound: COc1cc(Nc2ncc3c(n2)-c2ccc(Cl)cc2C(c2c(F)cccc2OC)=NC3)ccc1C(=O)O [alisertib]
# Summary of the method: as §1
# [6] = compound: COc1cc2nc(-c3cc(F)ccc3O)nc(N[C@@H]3CNC[C@H]3C(C)(C)O)c2cc1OC
# Summary of the method: as §1
# [7] = compound: COc1cc2ncnc(Nc3ccc(F)c(Cl)c3)c2cc1OCCCN1CCOCC1 [gefitinib]
# Summary of the method: as §1
# [8] = compound: COc1cccc2cc(-c3nc([C@H]4CC[C@H](C(=O)O)CC4)n4ncnc(N)c34)[nH]c12
# Summary of the method: as §1
# [9] = compound: CS(=O)(=O)CCNCc1ccc(-c2ccc3ncnc(Nc4ccc(OCc5cccc(F)c5)c(Cl)c4)c3c2)o1 [lapatinib]
# Summary of the method: as §1
# [10] = compound: CS(=O)(=O)N1CCN(Cc2cc3nc(-c4cccc5[nH]ncc45)nc(N4CCOCC4)c3s2)CC1 [pictilisib]
# Summary of the method: as §1
# Chain of UniProt Q7Z6J8 (Q7Z6J8 whole entry, looked up): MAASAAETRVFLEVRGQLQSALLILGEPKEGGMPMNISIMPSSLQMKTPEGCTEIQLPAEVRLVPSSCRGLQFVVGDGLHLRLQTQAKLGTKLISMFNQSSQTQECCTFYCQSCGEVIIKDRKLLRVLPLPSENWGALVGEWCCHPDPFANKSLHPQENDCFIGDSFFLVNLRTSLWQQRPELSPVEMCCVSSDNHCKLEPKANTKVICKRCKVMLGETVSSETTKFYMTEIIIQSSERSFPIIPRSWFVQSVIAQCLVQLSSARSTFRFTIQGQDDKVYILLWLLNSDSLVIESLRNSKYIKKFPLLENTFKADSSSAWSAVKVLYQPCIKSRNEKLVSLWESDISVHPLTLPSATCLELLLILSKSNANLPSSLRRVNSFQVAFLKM
# Chain of UniProt Q9NV66 (Q9NV66 whole entry, looked up): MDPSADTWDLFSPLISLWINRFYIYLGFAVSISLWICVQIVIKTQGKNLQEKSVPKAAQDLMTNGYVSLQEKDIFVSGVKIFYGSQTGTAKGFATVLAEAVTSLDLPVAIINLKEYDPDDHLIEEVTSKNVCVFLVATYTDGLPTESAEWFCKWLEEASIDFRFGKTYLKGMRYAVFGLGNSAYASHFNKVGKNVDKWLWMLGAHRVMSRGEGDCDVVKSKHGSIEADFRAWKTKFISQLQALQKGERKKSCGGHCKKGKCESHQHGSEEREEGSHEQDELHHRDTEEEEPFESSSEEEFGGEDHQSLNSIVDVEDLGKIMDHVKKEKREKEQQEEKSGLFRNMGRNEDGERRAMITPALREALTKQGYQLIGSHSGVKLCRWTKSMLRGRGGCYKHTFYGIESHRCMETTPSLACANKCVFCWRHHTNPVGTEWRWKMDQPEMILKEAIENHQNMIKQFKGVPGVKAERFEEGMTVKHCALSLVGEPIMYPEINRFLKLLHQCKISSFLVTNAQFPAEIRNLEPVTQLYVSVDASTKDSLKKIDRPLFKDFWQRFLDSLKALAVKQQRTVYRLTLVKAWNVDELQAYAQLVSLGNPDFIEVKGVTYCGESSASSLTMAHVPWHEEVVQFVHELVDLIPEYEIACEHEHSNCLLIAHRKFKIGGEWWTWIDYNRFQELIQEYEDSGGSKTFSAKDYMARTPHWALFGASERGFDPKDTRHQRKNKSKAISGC
# Chain of UniProt P12956 (P12956 whole entry, looked up): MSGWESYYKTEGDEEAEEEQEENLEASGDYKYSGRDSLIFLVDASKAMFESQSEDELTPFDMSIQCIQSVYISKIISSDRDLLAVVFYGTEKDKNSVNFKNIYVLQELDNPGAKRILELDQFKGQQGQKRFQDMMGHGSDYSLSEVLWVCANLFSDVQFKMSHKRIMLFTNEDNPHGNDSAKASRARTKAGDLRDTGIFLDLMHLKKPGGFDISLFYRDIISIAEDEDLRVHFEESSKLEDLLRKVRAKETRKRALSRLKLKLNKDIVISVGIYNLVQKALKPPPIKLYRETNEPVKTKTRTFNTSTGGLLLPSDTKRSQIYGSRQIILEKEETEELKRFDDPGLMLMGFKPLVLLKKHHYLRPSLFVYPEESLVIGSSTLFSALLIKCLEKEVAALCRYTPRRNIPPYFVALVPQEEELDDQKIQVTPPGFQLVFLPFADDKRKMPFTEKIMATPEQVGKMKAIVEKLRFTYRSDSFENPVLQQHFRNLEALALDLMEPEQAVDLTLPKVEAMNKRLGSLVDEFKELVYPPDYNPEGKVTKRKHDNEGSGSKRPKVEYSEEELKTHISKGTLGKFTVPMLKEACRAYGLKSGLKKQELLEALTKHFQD
# Chain of UniProt O94967 (O94967 whole entry, looked up): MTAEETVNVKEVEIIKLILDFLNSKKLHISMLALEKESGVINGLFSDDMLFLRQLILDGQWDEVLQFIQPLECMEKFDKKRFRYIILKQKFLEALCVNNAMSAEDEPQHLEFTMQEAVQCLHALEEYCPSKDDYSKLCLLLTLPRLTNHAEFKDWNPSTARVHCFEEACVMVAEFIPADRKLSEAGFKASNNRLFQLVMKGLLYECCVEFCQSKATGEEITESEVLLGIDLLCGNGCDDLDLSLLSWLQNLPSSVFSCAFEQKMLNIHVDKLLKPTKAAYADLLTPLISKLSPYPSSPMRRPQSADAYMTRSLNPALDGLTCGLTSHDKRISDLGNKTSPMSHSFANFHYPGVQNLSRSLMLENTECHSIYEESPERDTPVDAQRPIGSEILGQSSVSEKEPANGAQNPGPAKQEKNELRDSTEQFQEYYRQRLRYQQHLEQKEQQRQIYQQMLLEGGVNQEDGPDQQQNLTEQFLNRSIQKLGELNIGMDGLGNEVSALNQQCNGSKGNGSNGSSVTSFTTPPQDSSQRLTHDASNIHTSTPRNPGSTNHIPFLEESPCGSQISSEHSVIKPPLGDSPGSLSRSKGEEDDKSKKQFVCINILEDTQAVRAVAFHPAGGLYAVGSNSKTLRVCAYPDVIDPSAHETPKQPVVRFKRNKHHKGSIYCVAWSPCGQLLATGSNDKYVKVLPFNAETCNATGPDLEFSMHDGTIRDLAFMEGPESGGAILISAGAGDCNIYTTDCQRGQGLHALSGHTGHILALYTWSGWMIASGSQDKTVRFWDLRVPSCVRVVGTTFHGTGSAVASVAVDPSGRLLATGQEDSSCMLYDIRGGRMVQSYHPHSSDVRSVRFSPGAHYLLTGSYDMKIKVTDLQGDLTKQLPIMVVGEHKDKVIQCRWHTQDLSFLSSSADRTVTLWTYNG
# Chain of UniProt Q9UDW1 (Q9UDW1 whole entry, looked up): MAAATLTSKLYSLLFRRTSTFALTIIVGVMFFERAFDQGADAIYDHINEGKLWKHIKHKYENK
# Chain of UniProt O43617 (O43617 whole entry, looked up): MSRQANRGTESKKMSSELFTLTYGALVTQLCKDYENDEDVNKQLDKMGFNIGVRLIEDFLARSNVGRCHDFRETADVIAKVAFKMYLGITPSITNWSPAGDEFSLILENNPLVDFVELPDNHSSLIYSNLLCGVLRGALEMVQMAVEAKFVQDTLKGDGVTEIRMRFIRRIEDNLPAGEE
# Chain of UniProt Q92890 (Q92890 whole entry, looked up): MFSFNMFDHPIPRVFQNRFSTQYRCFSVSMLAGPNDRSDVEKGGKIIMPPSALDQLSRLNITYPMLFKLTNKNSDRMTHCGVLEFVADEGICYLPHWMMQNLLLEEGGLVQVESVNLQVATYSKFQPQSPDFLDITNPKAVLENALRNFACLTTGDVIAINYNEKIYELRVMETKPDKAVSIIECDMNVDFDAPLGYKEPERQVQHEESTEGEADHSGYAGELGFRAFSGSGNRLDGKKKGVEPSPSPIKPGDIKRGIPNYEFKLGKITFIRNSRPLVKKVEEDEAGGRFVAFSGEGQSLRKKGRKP
# Chain of UniProt Q9H269 (Q9H269 whole entry, looked up): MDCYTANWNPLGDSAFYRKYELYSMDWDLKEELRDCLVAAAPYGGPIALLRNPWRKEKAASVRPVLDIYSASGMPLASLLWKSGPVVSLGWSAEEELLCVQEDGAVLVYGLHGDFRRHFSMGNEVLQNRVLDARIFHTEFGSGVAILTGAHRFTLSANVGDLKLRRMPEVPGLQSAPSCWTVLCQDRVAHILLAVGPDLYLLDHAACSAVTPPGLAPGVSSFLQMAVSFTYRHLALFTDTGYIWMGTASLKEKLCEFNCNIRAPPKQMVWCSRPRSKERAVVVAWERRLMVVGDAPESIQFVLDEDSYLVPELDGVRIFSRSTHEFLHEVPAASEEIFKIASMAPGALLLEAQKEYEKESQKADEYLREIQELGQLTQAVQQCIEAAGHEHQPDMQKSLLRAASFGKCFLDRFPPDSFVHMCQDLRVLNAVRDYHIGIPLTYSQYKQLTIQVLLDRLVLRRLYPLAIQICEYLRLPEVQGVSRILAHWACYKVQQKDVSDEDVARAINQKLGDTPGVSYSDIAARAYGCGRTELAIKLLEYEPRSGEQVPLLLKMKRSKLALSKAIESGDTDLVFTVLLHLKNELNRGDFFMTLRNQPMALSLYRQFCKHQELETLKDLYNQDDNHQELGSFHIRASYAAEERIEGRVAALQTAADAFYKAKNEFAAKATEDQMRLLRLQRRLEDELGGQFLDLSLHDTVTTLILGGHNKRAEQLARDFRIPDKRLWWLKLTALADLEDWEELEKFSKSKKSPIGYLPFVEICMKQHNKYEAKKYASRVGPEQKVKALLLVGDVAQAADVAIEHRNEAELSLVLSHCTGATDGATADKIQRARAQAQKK
# Chain of UniProt Q9UID3 (Q9UID3 whole entry, looked up): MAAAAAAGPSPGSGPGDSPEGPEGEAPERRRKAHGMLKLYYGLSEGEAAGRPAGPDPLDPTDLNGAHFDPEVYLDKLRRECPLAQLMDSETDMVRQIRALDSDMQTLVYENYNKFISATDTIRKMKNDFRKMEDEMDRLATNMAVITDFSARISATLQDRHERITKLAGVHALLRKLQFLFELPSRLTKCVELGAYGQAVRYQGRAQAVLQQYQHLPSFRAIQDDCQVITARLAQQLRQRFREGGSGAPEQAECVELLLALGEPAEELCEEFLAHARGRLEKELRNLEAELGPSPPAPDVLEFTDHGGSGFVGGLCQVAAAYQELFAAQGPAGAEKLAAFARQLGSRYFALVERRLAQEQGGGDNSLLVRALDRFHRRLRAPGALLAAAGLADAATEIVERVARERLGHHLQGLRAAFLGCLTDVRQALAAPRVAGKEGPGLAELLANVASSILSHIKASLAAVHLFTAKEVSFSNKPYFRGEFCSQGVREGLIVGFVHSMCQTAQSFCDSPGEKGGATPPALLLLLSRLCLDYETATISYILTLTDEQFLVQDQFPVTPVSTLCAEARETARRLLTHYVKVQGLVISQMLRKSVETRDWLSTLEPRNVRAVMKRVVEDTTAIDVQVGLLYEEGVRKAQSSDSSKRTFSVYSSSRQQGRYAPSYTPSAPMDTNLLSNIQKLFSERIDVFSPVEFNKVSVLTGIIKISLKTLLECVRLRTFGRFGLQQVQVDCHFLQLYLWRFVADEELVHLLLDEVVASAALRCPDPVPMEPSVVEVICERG
# Chain of UniProt Q9UL33 (Q9UL33 whole entry, looked up): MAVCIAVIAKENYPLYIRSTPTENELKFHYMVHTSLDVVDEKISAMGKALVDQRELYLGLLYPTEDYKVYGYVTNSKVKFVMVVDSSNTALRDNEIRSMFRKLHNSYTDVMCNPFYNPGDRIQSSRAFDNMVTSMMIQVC
Target,log2 fold change [1],log2 fold change [2],log2 fold change [3],log2 fold change [4],log2 fold change [5],log2 fold change [6],log2 fold change [7],log2 fold change [8],log2 fold change [9],log2 fold change [10]
VPS51 (UniProt Q9UID3),0.029 (inactive),-0.024 (inactive),-0.01 (inactive),-0.098 (inactive),-0.092 (inactive),0.055 (inactive),0.019 (inactive),-0.057 (inactive),-0.032 (inactive),0.013 (inactive)
TRMT10C (UniProt Q7L0Y3),-0.045 (inactive),-0.031 (inactive),0.016 (inactive),-0.107 (inactive),-0.033 (inactive),0.018 (inactive),0.039 (inactive),0.005 (inactive),-0.033 (inactive),0.007 (inactive)
TYW1 (UniProt Q9NV66),-0.16 (inactive),-0.01 (inactive),0.019 (inactive),-0.023 (inactive),0 (inactive),0.095 (inactive),0.013 (inactive),-0.006 (inactive),0 (inactive),-0.147 (inactive)
VPS50 (UniProt Q96JG6),0.023 (inactive),-0.021 (inactive),0.028 (inactive),-0.157 (inactive),0.019 (inactive),0.012 (inactive),0.007 (inactive),-0.027 (inactive),-0.006 (inactive),-0.003 (inactive)
TRAPPC8 (UniProt Q9Y2L5),0.032 (inactive),-0.017 (inactive),0.03 (inactive),-0.059 (inactive),0.003 (inactive),0.013 (inactive),0.009 (inactive),-0.021 (inactive),0.021 (inactive),-0.001 (inactive)
VPS33B (UniProt Q9H267),0.027 (inactive),0.011 (inactive),0.026 (inactive),-0.036 (inactive),-0.116 (inactive),-0.046 (inactive),0.118 (inactive),-0.147 (inactive),0.011 (inactive),-0.035 (inactive)
TMTC3 (UniProt Q6ZXV5),-0.092 (inactive),0.01 (inactive),0.006 (inactive),-0.03 (inactive),0.105 (inactive),-0.085 (inactive),-0.007 (inactive),-0.041 (inactive),0.053 (inactive),0.032 (inactive)
USP3 (UniProt Q9Y6I4),0.131 (inactive),-0.246 (inactive),0.009 (inactive),-0.039 (inactive),0.085 (inactive),-0.201 (inactive),-0.007 (inactive),-0.014 (inactive),0.053 (inactive),0.027 (inactive)
UFD1 isoform 1 (UniProt Q92890),0.225 (active),-0.033 (inactive),-0.028 (inactive),-0.043 (inactive),-0.023 (inactive),-0.052 (inactive),-0.001 (inactive),0.033 (inactive),0.018 (inactive),-0.037 (inactive)
TRIM28 (UniProt Q13263),0.015 (inactive),-0.017 (inactive),0.046 (inactive),-0.031 (inactive),-0.087 (inactive),0.003 (inactive),0.002 (inactive),-0.03 (inactive),-0.005 (inactive),0.033 (inactive)
TRAPPC3 (UniProt O43617),-0.141 (inactive),-0.069 (inactive),-0.037 (inactive),-0.025 (inactive),-0.055 (inactive),0.012 (inactive),0.007 (inactive),0.067 (inactive),0.023 (inactive),0.023 (inactive)
UBA6,0.021 (inactive),-0.01 (inactive),0.051 (inactive),-0.016 (inactive),-0.04 (inactive),-0.031 (inactive),0.029 (inactive),-0.069 (inactive),0.022 (inactive),0.004 (inactive)
VPS37A (UniProt Q8NEZ2),-0.046 (inactive),-0.011 (inactive),0.107 (inactive),0.002 (inactive),-0.054 (inactive),0.001 (inactive),0.05 (inactive),0.024 (inactive),-0.035 (inactive),0.058 (inactive)
TPM2 (UniProt P07951),0.503 (active),-0.024 (inactive),0.013 (inactive),-0.026 (inactive),-0.058 (inactive),-0.055 (inactive),-0.003 (inactive),-0.14 (inactive),0.166 (inactive),-0.181 (inactive)
XPOT (UniProt O43592),0.011 (inactive),-0.052 (inactive),0.022 (inactive),-0.073 (inactive),-0.059 (inactive),0.033 (inactive),-0.023 (inactive),-0.046 (inactive),-0.028 (inactive),0.023 (inactive)
TRAPPC2L (UniProt Q9UL33),-0.102 (inactive),-0.05 (inactive),0.098 (inactive),-0.026 (inactive),-0.029 (inactive),0.03 (inactive),0 (inactive),-0.062 (inactive),0.088 (inactive),-0.018 (inactive)
WDR62 isoform 4 (UniProt O43379),-0.036 (inactive),0.016 (inactive),0.028 (inactive),0.02 (inactive),-0.024 (inactive),-0.026 (inactive),0.049 (inactive),0.046 (inactive),0.054 (inactive),0.015 (inactive)

Target,log2 fold change [1],log2 fold change [2],log2 fold change [3],log2 fold change [4],log2 fold change [5],log2 fold change [6],log2 fold change [7],log2 fold change [8],log2 fold change [9],log2 fold change [10]
VPS39 (UniProt Q96JC1),-0.038 (inactive),-0.119 (inactive),0.023 (inactive),-0.028 (inactive),-0.012 (inactive),0.021 (inactive),0.051 (inactive),-0.059 (inactive),-0.012 (inactive),-0.035 (inactive)
TRAPPC6B (UniProt Q86SZ2),0.055 (inactive),-0.023 (inactive),0.012 (inactive),-0.023 (inactive),-0.009 (inactive),-0.003 (inactive),0.042 (inactive),0.028 (inactive),0.019 (inactive),0.02 (inactive)
TUBA4A (UniProt P68366),0.032 (inactive),-0.108 (inactive),0.044 (inactive),-0.108 (inactive),-0.027 (inactive),-0.043 (inactive),0.019 (inactive),0.071 (inactive),0.04 (inactive),0.04 (inactive)
UBE3D (UniProt Q7Z6J8),-0.005 (inactive),0.08 (inactive),-0.033 (inactive),-0.009 (inactive),-0.088 (inactive),-0.022 (inactive),0.035 (inactive),0.009 (inactive),-0.069 (inactive),0.139 (inactive)
VPS16 (UniProt Q9H269),0.018 (inactive),-0.093 (inactive),0.033 (inactive),-0.065 (inactive),-0.056 (inactive),-0.009 (inactive),-0.1 (inactive),-0.017 (inactive),-0.006 (inactive),-0.044 (inactive)
XPO1 (UniProt O14980),0.074 (inactive),-0.121 (inactive),0.004 (inactive),-0.123 (inactive),-0.003 (inactive),0.023 (inactive),-0.032 (inactive),0.001 (inactive),-0.023 (inactive),-0.071 (inactive)
USP9X (UniProt Q93008),-0.02 (inactive),-0.017 (inactive),0.018 (inactive),-0.096 (inactive),-0.02 (inactive),0.029 (inactive),-0.007 (inactive),-0.008 (inactive),-0.027 (inactive),-0.033 (inactive)
U2AF1 isoform 2 (UniProt Q01081),0.165 (inactive),0.034 (inactive),0.043 (inactive),0.055 (inactive),-0.019 (inactive),0.06 (inactive),0.036 (inactive),0.045 (inactive),0 (inactive),0.069 (inactive)
UQCR10 (UniProt Q9UDW1),-0.084 (inactive),-0.05 (inactive),-0.02 (inactive),0.031 (inactive),-0.005 (inactive),0.037 (inactive),-0.028 (inactive),0.022 (inactive),-0.038 (inactive),-0.063 (inactive)
XRCC6 (UniProt P12956),0.006 (inactive),-0.021 (inactive),0.058 (inactive),-0.059 (inactive),-0.014 (inactive),-0.097 (inactive),-0.01 (inactive),-0.008 (inactive),0.013 (inactive),-0.024 (inactive)
USP7 (UniProt Q93009),0.034 (inactive),-0.14 (inactive),-0.007 (inactive),-0.053 (inactive),0.144 (inactive),0.039 (inactive),0.04 (inactive),0.019 (inactive),-0.029 (inactive),0.002 (inactive)
TMEM9 (UniProt Q9P0T7),-0.085 (inactive),-0.078 (inactive),0.081 (inactive),0.006 (inactive),-0.081 (inactive),-0.178 (inactive),-0.007 (inactive),0.052 (inactive),0.04 (inactive),0.036 (inactive)
WDR47 (UniProt O94967),0.057 (inactive),-0.014 (inactive),-0.006 (inactive),-0.071 (inactive),0.21 (inactive),-0.029 (inactive),-0.001 (inactive),0.061 (inactive),-0.007 (inactive),0.077 (inactive)
UBE2Q1 (UniProt Q7Z7E8),-0.09 (inactive),-0.042 (inactive),0.022 (inactive),0.006 (inactive),-0.055 (inactive),0.012 (inactive),-0.02 (inactive),-0.044 (inactive),0.01 (inactive),0.039 (inactive)
UBIAD1 (UniProt Q9Y5Z9),-0.063 (inactive),-0.038 (inactive),-0.246 (inactive),-0.039 (inactive),-0.054 (inactive),-0.008 (inactive),0.077 (inactive),0.013 (inactive),0.082 (inactive),0.103 (inactive)
UBAP2L isoform 5 (UniProt Q14157),-0.026 (inactive),-0.014 (inactive),-0.03 (inactive),-0.047 (inactive),-0.034 (inactive),0 (inactive),-0.019 (inactive),0.012 (inactive),0 (inactive),-0.015 (inactive)
WASHC2A (UniProt Q641Q2),0.007 (inactive),0.019 (inactive),-0.053 (inactive),0.063 (inactive),-0.065 (inactive),-0.011 (inactive),-0.009 (inactive),-0.005 (inactive),0.02 (inactive),0.038 (inactive)
